According to PubChem BioAssay AID488969 (Vanderbilt High Throughput Screening Facility, 2010):
Whole data set: some 110,000 compounds, median “z-score” near -0.1, cut for the highest 2% near 2. This is one part of a sample in which the highest values are shown more often than they occur. Calls of active or inactive are those of the source.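 The calls were made as follows: active = z-score in the third read window above 3 or below -3; inactive = the rest.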

target: Metabotropic glutamate receptor 8 (Rattus norvegicus) (UniProt P70579); assay: mGluR8 Gi/Go-coupled signaling modulation – cell-based, rat, thallium flux, HTS, primary screen (AID 488969); details: HEK293 rat mGluR8, GIRK (G protein-gated inwardly rectifying potassium channel) thallium flux, FluoZin2; at 10 µM; stronger effect = higher value; submaximal glutamate (EC20) added with thallium
Sequence (P70579 whole entry, looked up): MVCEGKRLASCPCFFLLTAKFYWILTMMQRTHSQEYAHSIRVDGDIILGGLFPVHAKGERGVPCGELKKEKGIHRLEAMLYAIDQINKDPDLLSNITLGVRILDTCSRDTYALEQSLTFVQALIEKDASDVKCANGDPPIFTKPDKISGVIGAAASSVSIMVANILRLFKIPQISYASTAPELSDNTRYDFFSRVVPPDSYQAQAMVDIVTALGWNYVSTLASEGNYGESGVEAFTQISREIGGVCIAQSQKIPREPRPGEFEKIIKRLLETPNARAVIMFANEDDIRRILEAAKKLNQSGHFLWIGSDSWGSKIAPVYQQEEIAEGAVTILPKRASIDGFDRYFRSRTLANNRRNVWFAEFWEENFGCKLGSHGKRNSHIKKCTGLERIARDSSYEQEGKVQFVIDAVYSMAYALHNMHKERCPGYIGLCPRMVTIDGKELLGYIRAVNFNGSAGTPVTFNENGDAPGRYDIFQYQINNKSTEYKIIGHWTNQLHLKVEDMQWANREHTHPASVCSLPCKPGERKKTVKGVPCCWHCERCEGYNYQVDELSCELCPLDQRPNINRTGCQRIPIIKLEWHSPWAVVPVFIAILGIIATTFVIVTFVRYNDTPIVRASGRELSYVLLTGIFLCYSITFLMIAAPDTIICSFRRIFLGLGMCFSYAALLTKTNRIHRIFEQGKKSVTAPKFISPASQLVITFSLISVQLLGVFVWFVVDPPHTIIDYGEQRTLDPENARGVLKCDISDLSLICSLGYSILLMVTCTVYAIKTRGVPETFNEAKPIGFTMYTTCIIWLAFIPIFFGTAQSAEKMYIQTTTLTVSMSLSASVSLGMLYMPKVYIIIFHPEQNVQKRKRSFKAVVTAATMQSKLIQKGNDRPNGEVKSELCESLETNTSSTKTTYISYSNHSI

Row | Compound | z-score
1 | CCCCn1c(CN(Cc2ccccc2)Cc2ccccc2)nc2c1c(=O)n(C)c(=O)n2C | 3.38 (active)
2 | CC(C)C1Cc2c(sc3c2c(=O)n(Cc2ccccc2)c2nncn32)CO1 (configuration not stated) | -3.44 (active)
3 | CCCCOC(=O)c1ccc(NC(=S)NC(=O)c2c(Cl)cnn2C)cc1 | 11.2 (active)
4 | CN(C(=S)Nc1ccc(Oc2ccccc2)cc1)C1CCCCC1 | 0.0776
5 | O=C(NN=C(Cc1ccccc1)Cc1ccccc1)c1ccc(F)cc1 | 4.71 (active)
6 | COC(=O)CSc1n[nH]c(-c2cccnc2)n1 | 2.21
7 | Cc1noc(C)c1C(=O)OC(C(=O)NC1CCCC1)c1ccc(F)cc1 (configuration not stated) | 0.659
8 | Cn1c(SCC(=O)N2c3ccccc3CCc3ccccc32)nnc1-c1cc2ccccc2cc1O | -0.13
9 | CCOC(=O)C1CCCN(C(=O)c2cnn3c(C(F)(F)F)cc(-c4ccccc4)nc23)C1 (configuration not stated) | -2.11
10 | CC(C)NS(=O)(=O)c1cccc2nsnc12 | -0.236
11 | O=C(CN1CCOCC1)Nc1ccc(Oc2ccc(NC(=O)CN3CCOCC3)cc2)cc1 | -0.278
12 | CC(=O)CCc1oc2ccc(NC(C)=O)cc2c1-c1ccc(C)o1 | -0.484
13 | COc1ccc(C/C(C)=N/NC(=S)Nc2ccc(C)c(C)c2)cc1 | 1.65
14 | COC(=O)c1ccc(N2C(=O)CC(SCCN)C2=O)cc1 (configuration not stated) | -0.299
15 | CCCCOc1nc(N)nc(-c2ccccc2)n1 | -0.634
16 | N#Cc1c[nH]n2c(=O)c3c(nc12)CCCC3 | -0.482
17 | COC(=O)CSc1nc2c(c(=O)[nH]c(=O)n2C)n1CCC(C)C | -0.127
18 | COC(=O)C1=C(C)N(Cc2ccc(OC)cc2)C(=O)C1 | -0.151
19 | CCOCCc1nnc(NC(=O)c2cccs2)s1 | -0.0424
20 | Cc1ccc(CNC(=O)CCCOc2cc(=O)n(C)c3ccccc23)o1 | -0.129
21 | COc1ccccc1OCC(O)Cn1c(=N)n(CCN2CCCCC2)c2ccccc21 (configuration not stated) | -0.0021
22 | Cc1ccc(S(=O)(=O)N2CCC(C(=O)NC3CCCCCC3)CC2)cc1 | -0.0732
23 | CCOC(=O)CSc1nnc(NC(=O)c2cccc([N+](=O)[O-])c2C)s1 | 0.774

Row | Compound | z-score
24 | Cc1ccccc1C1C(C#N)=C2NC(=O)c3c(sc4c3CCCCC4)N2C2=C1C(=O)CC(C)(C)C2 (configuration not stated) | 1.56
25 | Nc1cc(=O)[nH]c(SCC(=O)Nc2cccc(Cl)c2)n1 | 0.151
26 | COc1ccc(-c2nnn(CC(=O)N3CCN(c4ccccc4OC)CC3)n2)cc1 | -0.289
27 | COc1cccc(OC)c1C(=O)NC(=S)N1CCN(c2ccc(C(F)(F)F)cc2[N+](=O)[O-])CC1 | 0.046
28 | Cc1ccc(-c2cc(-c3cccs3)[nH]n2)c(O)c1 | 2.77
29 | Clc1ccccc1CN(Cc1ccccc1)C(c1cccs1)c1nnnn1C1CCCC1 (configuration not stated) | -0.135
30 | CCn1c(-c2cc(-c3cccc(OC)c3)nc3ccccc23)n[nH]c1=S | 1.92
31 | CCc1ccc(/C=C/C(=O)C2C(=O)c3ccccc3C2=O)cc1 | 3.92 (active)
32 | O=C(CSCc1ccc(Br)cc1)N=Nc1c(O)[nH]c2ccccc12 | 2.84
33 | O=C(Nc1nnc(-c2ccco2)o1)c1cccc2ccccc12 | 0.259
34 | CC(/C=N/NC(=O)c1ccncc1)=C\c1ccc(C(C)C)cc1 | -0.0873
35 | O=C(CSc1nc2ccccc2[nH]1)N=Nc1c(O)[nH]c2ccccc12 | -0.572
36 | CCOc1ccc(OCCNC2CCCC2)cc1 | 0.0455
37 | O=C(Nc1nc(-c2ccccn2)cs1)c1ccc(Br)s1 | 12.3 (active)
38 | CCCCn1nnc(NC(=O)COc2cc(C)ccc2C(C)C)n1 | 1.04
39 | COc1ccc(N2CCN(Cc3nc4ccsc4c(=O)[nH]3)CC2)cc1 | -0.255
40 | CCCc1nc2ccc(NC(=O)c3cccs3)cc2c(=O)n1Cc1ccc(Cl)cc1 | -0.155
41 | CC(=O)Nc1c(-c2ccccc2)nc2ncccn12 | 2.69
42 | CCOC(=O)CSc1nc(C)c2cc(OC)ccc2n1 | 6.89 (active)
43 | CCCn1c(C)cc(/C=C(\C#N)C(=O)OCC(=O)Nc2cccc(OC)c2)c1C | 3.42 (active)
44 | O=C(CSc1ncnc2c1cnn2CCc1ccccc1)Nc1cccc(C(F)(F)F)c1 | -0.203
45 | Cc1ccc2[nH]c(=O)c(CN(CCO)C(=O)N(C)C)cc2c1 | -0.0536
46 | Cc1ccc(S(=O)(=O)n2cnc3cc([N+](=O)[O-])ccc32)c(C)c1C | -0.143

Row | Compound | z-score
47 | Cc1cc2cc(CN(CCN3CCOCC3)C(=O)Nc3ccccc3F)c(=O)[nH]c2cc1C | -0.536
48 | Cc1cc(C)nc(SCc2nnc(SCC(=O)NCc3ccco3)n2-c2ccccc2)n1 | -0.73
49 | COc1ccc(C2CC(c3ccc(Cl)c(Cl)c3)Nc3nc(N)nn32)cc1 (configuration not stated) | 3.08 (active)
50 | CC(=O)Nc1ccc(SCC(=O)c2cc(C)n(-c3ccccc3)c2C)cc1 | 0.162
51 | S=c1[nH]nc(-c2ccco2)n1Cc1ccccc1 | 0.271
52 | CCC(NC(=O)Nc1nnc(C(F)(F)F)s1)(C(F)(F)F)C(F)(F)F | 0.241
53 | O=C(c1ccc(Cl)c([N+](=O)[O-])c1)N(Cc1ccccc1)C1CCS(=O)(=O)C1 (configuration not stated) | 2
54 | C=C(C)c1cccc(C(C)(C)NC(=O)N2CC(C)OC(C)C2)c1 (configuration not stated) | -0.0325
55 | Nc1ccc(SC(F)(F)F)cc1C(=O)c1ccccc1 | -0.00154
56 | Nc1nc2n(n1)C(c1ccco1)CC(c1ccc(F)cc1)N2 (configuration not stated) | 0.268
57 | CCc1ccc(OCC(=O)NNC(=O)CSc2ncnc3sc(C)c(C)c23)cc1 | 0.487
58 | COc1ccc(OC)c(CNC(=O)CCN2C(=O)COc3ccccc32)c1 | 0.307
59 | COc1ccc(CNC(=O)C/C(C)=N/NC(=O)Cc2ccc(OC)c(OC)c2)cc1 | 0.123
60 | COc1cc(/C=C2/C(=O)N(c3ccccc3)N=C2C)ccc1OS(=O)(=O)c1ccccc1 | -0.322
61 | O=C(NCCCN1CCCC1)c1ccc(CSCc2cccc(Cl)c2)o1 | 3.42 (active)
62 | CCOc1ccc(OCC(=O)Nc2ccc(OC)cc2)cc1 | -0.476
63 | O=C(CN1CCN(c2cccc(C(F)(F)F)c2)CC1)Nc1cccc(C(F)(F)F)c1 | 1
64 | CCOc1cc(CNCc2ccccn2)ccc1OCC(=O)NC1CCCCC1 | -0.535
65 | Cc1nn(C)c(C)c1S(=O)(=O)N(CC(=O)N1CCc2ccccc2C1)c1ccc(C(C)C)cc1 | -0.0258
66 | CC1(C)C(C#N)=C(N)OC2=C1C(=O)CCC2 | 0.297
67 | Brc1ccc(-c2cn3ccccc3n2)s1 | -0.391
68 | CCCCC(=O)Nc1ccc(C(=O)Nc2cccnc2)cc1 | 0.0123
69 | CSc1nc(N(C)C)nc(N2CC(=O)N(CCNS(=O)(=O)c3ccc(C)cc3)C2=N)n1 | -0.172

Row | Compound | z-score
70 | C=CCNC(=O)C1CC(=O)N(c2ccc(OCC(=O)Nc3ccc(OC)cc3)cc2)C1 (configuration not stated) | -0.466
71 | Fc1ccc(NC(=S)N/N=C/c2cccc(Br)c2)c(F)c1 | 3.61 (active)
72 | NC(=O)C1CCN(CC(=O)Nc2cccc(C(=O)Nc3cccc(C(F)(F)F)c3)c2)CC1 | -0.137
73 | CC(C)CCn1c(CN2CCN(Cc3ccccc3)CC2)nc2c1c(=O)n(C)c(=O)n2C | 0.709
74 | CC1CC(C)CN(CCCNC(=O)c2ccc3c(c2)NC(=O)C(N2CCCCC2)S3)C1 (configuration not stated) | 2.18
75 | CC/C(=N\NC(=O)c1ccccc1Cl)c1ccc(Br)s1 | 0.216
76 | C/C(=N\NC(=O)c1ccc(Cl)c(Cl)c1)c1ccc(Br)s1 | 1.19
77 | O=C(Cn1cc(C(F)(F)F)cc(Cl)c1=O)NCCc1ccccc1 | -0.155
78 | CCSc1nnc(NC(=O)c2cc(C)nc3ccccc23)s1 | 0.31
79 | CC1Cc2ccccc2N1CC(=O)c1c(N)n(Cc2ccccc2)c(=O)n(C)c1=O (configuration not stated) | -0.314
80 | CC(c1ccccc1)n1c(-c2ccncc2)n[nH]c1=S (configuration not stated) | 0.000563
81 | Cc1ccccc1-c1nc(CN2CCC(C(=O)NCC3CCCO3)CC2)c(C)o1 (configuration not stated) | -0.924
82 | CCOC(=O)c1ccc(NC(=O)CCNC(=O)c2ccc([N+](=O)[O-])cc2)cc1 | -0.327
83 | Cc1nc2cc(NC(=O)N3c4ccccc4CC3C)ccc2n1C (configuration not stated) | -0.544
84 | Cn1c(=O)c2c(nc(CN3CCc4ccccc4C3)n2Cc2ccccc2)n(C)c1=O | -0.932
85 | CCCCOc1ccc(CONS(=O)(=O)c2ccc(NC(C)=O)cc2)cc1Cl | -0.176
86 | Cc1ccc(C)c(OCC(=O)Nc2nc3ccc([N+](=O)[O-])cc3s2)c1 | 0.0186
87 | O=C(Nc1ccccc1-c1nc2ccccc2s1)c1ccco1 | -0.0204
88 | C/C(=N\NC(=O)c1cccc(F)c1)c1ccc(Br)s1 | 7.29 (active)
89 | COc1ccc(C(=O)NC(=S)N2CCCCC2)cc1[N+](=O)[O-] | 1.25
90 | C=C(C)Cn1c(=S)[nH]c2ccccc2c1=O | -0.0946
91 | CCCCC1S/C(=N/N=C/c2ccc(OC)cc2)N(Cc2ccc(OC)cc2)C1=O (configuration not stated) | -0.524
92 | O=C(Nc1nnc(-c2ccc3c(c2)CCCC3)o1)c1ccccc1 | 15.5 (active)

Row | Compound | z-score
93 | CCCCn1c(-c2csc3ccccc23)n[nH]c1=S | 2.3
94 | Cc1ccc(S(=O)(=O)NCCCCCC(N)=O)cc1 | 0.00872
95 | COc1ccccc1C(=O)NNC(=O)c1ccc(F)cc1 | 0.0416
96 | N#Cc1cn(-c2ccccc2)nc1-c1cc2ccccc2oc1=O | -0.0371
97 | CC(=Nc1ccccc1)C1=C(O)CCCC1=O | -0.104
98 | CCN(CC)CCn1c(=S)[nH]c2cc3c(cc2c1=O)OCO3 | -0.565
99 | O=C(c1ccccc1)N(Cc1ccc(F)cc1)C1CCS(=O)(=O)C1 (configuration not stated) | -0.0413
100 | O=C(NC1CCc2ccccc21)C1CCN(S(=O)(=O)c2ccc(-n3cnnn3)cc2)CC1 (configuration not stated) | 0.204
101 | O=S(=O)(NCc1ccccc1)c1ccc(Cl)cc1 | 2.77
102 | CNC(=O)NC(=O)CSc1nc2ccccc2n1CCOC | -0.465
103 | CN(NC(=O)Nc1ccc(Cl)cc1)c1ncc(C(F)(F)F)cc1Cl | 0.137
104 | COc1ccc(C(=O)C(OC(=O)c2ccccc2Cl)c2ccccc2)cc1 (configuration not stated) | -0.172
105 | O=C(NCc1cc(C(F)(F)F)cc(C(F)(F)F)c1)C1CC(c2c(Cl)cccc2Cl)=NO1 (configuration not stated) | -0.111
106 | CCOC(=O)C1=C(C)N(C)C(=O)NC1c1cc2c(cc1Br)OCO2 (configuration not stated) | 1.61
107 | O=C(NC1CCCCC1)N(Cc1nc2ccccc2c(=O)[nH]1)C1CCCC1 | 0.129
108 | CCOC(=O)c1cnc2c(C)c(C)ccc2c1Nc1ccc(S(=O)(=O)Nc2ncccn2)cc1 | -0.177
109 | O=C1c2ccccc2C(Nc2ccc(S(=O)(=O)N3CCOCC3)cc2)N1c1ccccn1 (configuration not stated) | -0.244
110 | Cc1cc(Cl)ccc1OCC(=O)Nc1ccccc1N1CCOCC1 | 2.81
111 | O=C(NC(=S)N1CCCc2ccccc21)c1ccc(Br)cc1 | 9.56 (active)
112 | CCC1(C)CC(c2nc(-c3ccc(OC)cc3)cs2)CCS1 (configuration not stated) | -0.645
